# In all, about 190,000 compounds went through this assay and about 930 (0.49%) were called active. This is one part of the list. Entries with a potency or affinity are not part of this list. A number with no mark means an inactive call.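 The calls were made as follows: active = z-score of insulin promoter reporter brightness in nuclei below -3 at 5 µM, with at least 500 cells counted; inconclusive = wells with under 500 cells, flagged as toxic or sparse; inactive = the rest.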
# Test: insulin promoter down-regulators in MIN6 cells, imaging, high-content screening, mouse beta cells (AID 1628)
# Conditions: MIN6 insulin promoter GFP reporter, at 5 µM, active compounds read low
row,Compound,z-score
1,CCOC(=O)c1c(C)nn(Cc2cccc(Cl)c2)c1N,-5.31 (active)
2,CCN1CCc2c(sc(NC(=S)NC(=O)c3ccc(Cl)cc3)c2C(N)=O)C1,3.92
3,C=CCSc1nnc(C)c(/C=C/Nc2ccc(Cl)cc2)n1,5.19
4,COc1ccc2c(=O)c(-c3ccccc3)coc2c1,-0.45
5,CCN1CC=C2C(C#N)=C(N)C(C#N)(C#N)C(CCc3ccccc3)C2C1 (stereo not drawn),13.8
6,CCOc1ccccc1C(=O)Nc1nnc(COC)s1,0.76
7,Cc1ccc(S(=O)(=O)CCC(=O)NCCN2C(=O)S/C(=C/c3ccc(F)cc3)C2=O)cc1,-5.68 (active)
8,CC1(C)Cc2c(ccc3ccccc23)C(c2cc3ccccc3oc2=O)=N1,4.19
9,CCCCCCc1cc2cc(C(=O)Nc3ccc(OC)cc3)c(=O)oc2cc1O,-4.12 (active)
10,COc1ccc(Cl)cc1NC(=O)C1(c2cccs2)CCOCC1,3.78
11,COCCNC(=O)/C(=C/c1ccccc1Cl)c1ccccc1,-5.46 (active)
12,O=C(O)CCCN=Cc1c(O)c2ccccc2oc1=O,2.46
13,COc1cccc(C2C3CN(C)CC=C3C(C#N)=C(N)C2(C#N)C#N)c1OC (stereo not drawn),13.7
14,CCCCn1c(SCc2ncc(-c3ccccc3)o2)nc2cc(S(N)(=O)=O)ccc21,-5.03 (active)
15,Cc1cc(C(=O)CSc2nnnn2-c2ccccc2)c(C)n1CC1CCCO1 (stereo not drawn),-1.4
16,CC1(C)OC(=O)N(CC(=O)Nc2cccc(C(F)(F)F)c2)C1(C)O (stereo not drawn),0.44
17,Cn1c(/C(C#N)=C/c2ccc(-c3ccc(S(N)(=O)=O)cc3)o2)nc2ccccc21,4.53
18,COc1cccc(CN2CCN(C3CCN(c4cccc(C)c4C)CC3)CC2CCO)c1 (stereo not drawn),-8.37 (active)
19,COc1ccc(-c2nnc3sc(C(C)N4C(=O)c5ccccc5C4=O)nn23)cc1 (stereo not drawn),1.87
20,CCOc1ccc2c(c1)C(C)=CC(C)(C)N2S(=O)(=O)c1ccc(C)cc1,-3.31 (active)
21,Cc1cc2c(=O)n(Cc3ccco3)c(SCC(=O)c3ccc(Cl)s3)nc2s1,-9.67 (active)
22,COc1ccc(C(=O)c2sc3nc(-c4ccccc4)ccc3c2N)cc1OC,5.8
23,Cc1cc(C)cc(NC(=O)/C=C/c2ccc([N+](=O)[O-])s2)c1,5.99
24,O=c1c2ccccc2c(C=Nc2ccccc2O)c(O)n1-c1nccs1,4.35
25,O=C(C1=NN(c2ccccc2)C2C(=O)N(c3cccc(Cl)c3)C(=O)C12)c1ccccc1 (stereo not drawn),3.17
26,O=C(/C=C/c1ccc(N2CCC(c3ccccc3)=N2)cc1)c1ccccc1,17.2
27,CC1CCc2cc(F)ccc2N1C(=O)c1ccc2c(c1)OCO2 (stereo not drawn),-4.9 (active)
28,O=C1S/C(=C/c2ccc(N3CCOCC3)o2)C(=O)N1Cc1ccc(F)cc1,11.4

# Reference: PubChem BioAssay AID1628 (Sanford-Burnham Center for Chemical Genomics, 2009)
